Measurements as given in PubChem BioAssay (NCI).
About 79,000 compounds went through this panel and 15% of them were active in at least one assay; those are over-represented in the sample as a whole. Calls of active or inactive are those of the source. Cut-off read from the data, not from the text of the source: active = growth inhibition above about 70%; inactive = the rest.

What was measured:
[1] = NCI Yeast Anticancer Drug Screen. Data for the rad52 strain (AID 147);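 note: 0% = growth of vehicle-treated control cultures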; settings: S. cerevisiae rad52 mutant growth inhibition, active compounds read high
In short: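 Compounds are applied to a genetically defined yeast strain lacking normal DNA damage repair, and inhibition of growth is expressed relative to cultures given vehicle only.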

[2] = NCI Yeast Anticancer Drug Screen. Data for the wt1 strain (AID 149);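 note: 0% = growth of vehicle-treated wt1 cultures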; settings: S. cerevisiae wt1 strain (SPY 50644) growth inhibition, active compounds read high
In short: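 Vehicle-normalised growth inhibition; strain wt1; compound exposure.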

[3] = NCI Yeast Anticancer Drug Screen. Data for the rad50EPP+ strain (AID 151);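 note: 0% = growth of vehicle-treated control cultures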; settings: S. cerevisiae rad50 mutant strain, active compounds read high
In short: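 Compounds were applied to the rad50EPP+ yeast strain, which bears a defined DNA repair alteration, and growth inhibition was determined relative to vehicle-treated cultures.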

[4] = NCI Yeast Anticancer Drug Screen. Data for the mgt1 strain (AID 153); settings: S. cerevisiae mgt1 mutant growth inhibition, active compounds read high
In short: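 Strain: mgt1 yeast, one of a set carrying defined DNA damage repair or cell cycle control alterations. Compound-treated growth compared with vehicle.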

[5] = NCI Yeast Anticancer Drug Screen. Data for the rad50 strain (AID 155);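 note: 0% = growth of vehicle-only cultures of the same strain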; settings: S. cerevisiae rad50 strain growth inhibition, active compounds read high
In short: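 A DNA repair-deficient yeast mutant serves as the test organism; compound-induced growth inhibition is calculated against vehicle-treated cells.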

[6] = NCI Yeast Anticancer Drug Screen. Data for the mec2-1 strain (AID 157); settings: S. cerevisiae mec2-1 strain, active compounds read high
In short: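 Strain: mec2-1 (DNA repair/cell cycle alteration). Compound exposure, then growth measured; inhibition expressed relative to vehicle.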

[7] = NCI Yeast Anticancer Drug Screen. Data for the rad14 strain (AID 159);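 note: 0% = growth of vehicle-treated control cultures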; settings: S. cerevisiae rad14 strain growth inhibition, active compounds read high
In short: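 Vehicle-treated cultures served as the baseline for growth inhibition of a DNA repair-mutant yeast strain exposed to each compound.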

[8] = NCI Yeast Anticancer Drug Screen. Data for the sgs1 mgt1 strain (AID 161);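 note: 0% = growth of cultures given vehicle only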; settings: S. cerevisiae sgs1 mgt1 strain, active compounds read high
In short: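 Mutant yeast exposed to compound; growth scored against vehicle-only wells.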

[9] = NCI Yeast Anticancer Drug Screen. Data for the CLN2oe strain (AID 163);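 note: 0% = growth of vehicle-only control cultures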; settings: S. cerevisiae CLN2oe strain, active compounds read high
In short: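 Growth of a genetically modified yeast strain is measured after compound exposure and compared with cultures given vehicle alone.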

[10] = NCI Yeast Anticancer Drug Screen. Data for the cln2 rad14 strain (AID 165);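 note: 0% = growth equal to vehicle treated cultures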; settings: S. cerevisiae cln2 rad14 strain, active compounds read high
In short: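 Compounds are applied to the cln2 rad14 yeast strain, and growth is then compared with that of vehicle-treated cultures to give inhibition.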

[11] = NCI Yeast Anticancer Drug Screen. Data for the bub3 strain (AID 167); settings: S. cerevisiae bub3 mutant strain, active compounds read high
In short: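 Inhibition values come from growth of compound-treated mutant yeast normalised to vehicle-treated controls.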

[12] = NCI Yeast Anticancer Drug Screen. Data for the wt2 strain (AID 169);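 note: 0% = growth of vehicle-treated yeast cultures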; settings: S. cerevisiae wt2 strain growth inhibition, active compounds read high
In short: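 This strain belongs to a panel of yeast strains with defined genetic alterations in DNA damage repair or cell cycle control. Compounds are applied, and growth inhibition is measured against vehicle-treated cultures.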

[13] = NCI Yeast Anticancer Drug Screen. Data for the mlh1 strain (AID 171);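 note: 0% = growth of vehicle-treated control cultures of the same strain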; settings: S. cerevisiae mlh1 strain growth inhibition, active compounds read high
In short: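 Growth of the mutant yeast strain after compound exposure, expressed as inhibition relative to vehicle-only controls.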

[14] = NCI Yeast Anticancer Drug Screen. Data for the sgs1 strain (AID 173);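 note: 0% = growth of vehicle-only control cultures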; settings: S. cerevisiae sgs1 mutant, active compounds read high
In short: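 Growth of a yeast strain bearing a defined genetic alteration is measured after compound treatment. Inhibition is expressed relative to vehicle-only controls.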

[15] = NCI Yeast Anticancer Drug Screen. Data for the mlh1 rad18 strain (AID 175); settings: S. cerevisiae mlh1 rad18 strain growth inhibition, active compounds read high
In short: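 Read-out is yeast growth inhibition, calculated against vehicle-only controls. The compound was applied to a strain engineered with DNA damage repair alterations.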

[16] = NCI Yeast Anticancer Drug Screen. Data for the rad18 strain (AID 177); settings: S. cerevisiae rad18 mutant growth inhibition, active compounds read high
In short: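 Growth of the mutant yeast strain after compound exposure, normalised to vehicle-only cultures.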

[17] = at 5.0 µM (retest, dose inferred, filed as 0.5)
[18] = at 50.0 µM (retest, dose inferred, filed as 5.0)

Measured: growth inhibition

COC(=O)Oc1cc(Cl)c(Cl)cc1Cl
inactive: [1]; at 1.2 µM 0% | [1]; at 3.7 µM 0% | [1]; at 11.0 µM -1% | [1]; at 33.0 µM 4% | [1]; at 100.0 µM 9% | [2]; at 1.2 µM -1% | [2]; at 3.7 µM -2% | [2]; at 11.0 µM -3% | [2]; at 33.0 µM -4% | [2]; at 100.0 µM 0% | [3]; at 1.2 µM -1% | [3]; at 3.7 µM 0% | [3]; at 11.0 µM 7% | [3]; at 33.0 µM 2% | [3]; at 100.0 µM 1% | [4]; at 1.2 µM -1% | [4]; at 3.7 µM 0% | [4]; at 11.0 µM 1% | [4]; at 33.0 µM -3% | [4]; at 100.0 µM 1% | [5]; at 1.2 µM 0% | [5]; at 3.7 µM 0% | [5]; [17] 4% | [5]; at 11.0 µM -1% | [5]; at 33.0 µM 2% | [5]; [18] -5% | [5]; at 50.0 µM 30.8% | [5]; at 100.0 µM 10% | [6]; at 1.2 µM 0% | [6]; at 3.7 µM 4% | [6]; [17] -4% | [6]; at 11.0 µM 3% | [6]; at 33.0 µM 5% | [6]; [18] 23% | [6]; at 50.0 µM 21.4% | [6]; at 100.0 µM 8% | [7]; at 1.2 µM 0% | [7]; at 3.7 µM 0% | [7]; at 11.0 µM 2% | [7]; at 33.0 µM 5% | [7]; at 100.0 µM 9% | [8]; [17] 3% | [8]; [18] 1% | [8]; at 50.0 µM 30.1% | [9]; at 1.2 µM -4% | [9]; at 3.7 µM -3% | [9]; at 11.0 µM -7% | [9]; at 33.0 µM -6% | [9]; at 100.0 µM -4% | [10]; [17] 3% | [10]; [18] 52% | [10]; at 50.0 µM 22.6% | [11]; at 1.2 µM 1% | [11]; at 3.7 µM 3% | [11]; [17] 12% | [11]; at 11.0 µM 1% | [11]; at 33.0 µM 3% | [11]; [18] 4% | [11]; at 50.0 µM 36% | [11]; at 100.0 µM 3% | [12]; at 1.2 µM 0% | [12]; at 3.7 µM -2% | [12]; at 11.0 µM -2% | [12]; at 33.0 µM -2% | [12]; at 100.0 µM -1% | [13]; at 1.2 µM 1% | [13]; at 3.7 µM -2% | [13]; at 11.0 µM -7% | [13]; at 33.0 µM 3% | [13]; at 100.0 µM 13% | [14]; at 1.2 µM 0% | [14]; at 3.7 µM 0% | [14]; at 11.0 µM 1% | [14]; at 33.0 µM 3% | [14]; at 100.0 µM 10% | [15]; [17] 7% | [15]; [18] 19% | [15]; at 50.0 µM 11.8% | [16]; at 1.2 µM 0% | [16]; at 3.7 µM 5% | [16]; at 11.0 µM 6% | [16]; at 33.0 µM 9% | [16]; at 100.0 µM 20%

Cn1c(=O)c2c(nc(N)n2C2OC(CO)C(O)C2O)n(C)c1=O (stereo unspecified)
active: [5]; at 50.0 µM 87.4% | [6]; at 50.0 µM 92% | [8]; at 50.0 µM 85.3% | [10]; at 50.0 µM 88.6% | [11]; at 50.0 µM 89% | [15]; at 50.0 µM 83.8%
inactive: [1]; at 1.2 µM -2% | [1]; at 3.7 µM -1% | [1]; at 11.0 µM -4% | [1]; at 33.0 µM -4% | [1]; at 100.0 µM 0% | [2]; at 1.2 µM -1% | [2]; at 3.7 µM -1% | [2]; at 11.0 µM -2% | [2]; at 33.0 µM -2% | [2]; at 100.0 µM 1% | [3]; at 1.2 µM -1% | [3]; at 3.7 µM 1% | [3]; at 11.0 µM 1% | [3]; at 33.0 µM -1% | [3]; at 100.0 µM 2% | [4]; at 1.2 µM -1% | [4]; at 3.7 µM -2% | [4]; at 11.0 µM 7% | [4]; at 33.0 µM -7% | [4]; at 100.0 µM 0% | [5]; at 1.2 µM -2% | [5]; at 3.7 µM 0% | [5]; [17] 17% | [5]; at 11.0 µM -11% | [5]; at 33.0 µM -1% | [5]; [18] 22% | [5]; at 100.0 µM 1% | [6]; at 1.2 µM 0% | [6]; at 3.7 µM 1% | [6]; [17] -2% | [6]; at 11.0 µM 1% | [6]; at 33.0 µM -3% | [6]; [18] -19% | [6]; at 100.0 µM -2% | [7]; at 1.2 µM -4% | [7]; at 3.7 µM -4% | [7]; at 11.0 µM -6% | [7]; at 33.0 µM -7% | [7]; at 100.0 µM 0% | [8]; [17] -17% | [8]; [18] 20% | [9]; at 1.2 µM 1% | [9]; at 3.7 µM -3% | [9]; at 11.0 µM 3% | [9]; at 33.0 µM 3% | [9]; at 100.0 µM 10% | [10]; [17] -9% | [10]; [18] 50% | [11]; at 1.2 µM 0% | [11]; at 3.7 µM 3% | [11]; [17] -19% | [11]; at 11.0 µM 12% | [11]; at 33.0 µM 15% | [11]; [18] 18% | [11]; at 100.0 µM 15% | [12]; at 1.2 µM -4% | [12]; at 3.7 µM -4% | [12]; at 11.0 µM -4% | [12]; at 33.0 µM -2% | [12]; at 100.0 µM 0% | [13]; at 1.2 µM -1% | [13]; at 3.7 µM -7% | [13]; at 11.0 µM -1% | [13]; at 33.0 µM 3% | [13]; at 100.0 µM -1% | [14]; at 1.2 µM -1% | [14]; at 3.7 µM -1% | [14]; at 11.0 µM -1% | [14]; at 33.0 µM -2% | [14]; at 100.0 µM 1% | [15]; [17] 2% | [15]; [18] 37% | [16]; at 1.2 µM -1% | [16]; at 3.7 µM 2% | [16]; at 11.0 µM -1% | [16]; at 33.0 µM -2% | [16]; at 100.0 µM -2%

COc1cc(O)c2c(c1O)C(=O)c1cc(C)ncc1C2=O
inactive: [1]; at 1.2 µM 9% | [1]; at 3.7 µM 16% | [1]; at 11.0 µM 29% | [1]; at 33.0 µM 51% | [2]; at 1.2 µM 6% | [2]; at 3.7 µM 24% | [2]; at 11.0 µM 36% | [2]; at 33.0 µM 39% | [2]; at 100.0 µM 48% | [3]; at 1.2 µM 8% | [3]; at 3.7 µM 20% | [3]; at 11.0 µM 19% | [3]; at 33.0 µM 48% | [3]; at 100.0 µM 52% | [4]; at 1.2 µM 5% | [4]; at 3.7 µM 4% | [4]; at 11.0 µM 15% | [4]; at 33.0 µM 39% | [4]; at 100.0 µM 60% | [5]; at 1.2 µM 8% | [5]; at 3.7 µM 13% | [5]; [17] 9% | [5]; at 11.0 µM 33% | [5]; at 33.0 µM 57% | [5]; [18] 48% | [5]; at 50.0 µM 65.7% | [6]; at 1.2 µM 10% | [6]; at 3.7 µM 10% | [6]; [17] 8% | [6]; at 11.0 µM 9% | [6]; at 33.0 µM 9% | [6]; [18] 44% | [6]; at 50.0 µM 23.2% | [6]; at 100.0 µM 23% | [7]; at 1.2 µM 31% | [7]; at 3.7 µM 47% | [8]; [17] 9% | [8]; at 50.0 µM 69.9% | [9]; at 1.2 µM 16% | [9]; at 3.7 µM 11% | [9]; at 11.0 µM 5% | [9]; at 33.0 µM 10% | [9]; at 100.0 µM 12% | [10]; [17] 1% | [10]; [18] 12% | [10]; at 50.0 µM 18.9% | [11]; at 1.2 µM 14% | [11]; at 3.7 µM 13% | [11]; [17] 5% | [11]; at 11.0 µM 26% | [11]; at 33.0 µM 51% | [11]; [18] 42%
active: [1]; at 100.0 µM 72% | [5]; at 100.0 µM 86% | [7]; at 11.0 µM 70% | [7]; at 33.0 µM 91% | [7]; at 100.0 µM 94% | [8]; [18] 84% | [11]; at 50.0 µM 75.9% | [11]; at 100.0 µM 73%
